Test results published in the supplement of paper PMC11732987, “Enantioselective OTUD7B fragment discovery through chemoproteomics screening and high-throughput optimisation” (Communications Chemistry, 2025).

Legend:
Test in all cases: log2 ratio of Biotin-Ahx-Ub-VS probe labelling (fragment/DMSO); higher = less target engagement (more negative = stronger competition), active = hit call of the paper (q ≤ 0.05, log2 ratio ≤ -1)
Settings in all cases: compound concentration: 200 uM; treatment time: 3 h
USP42 = target: T1, USP42 (UniProt Q9H9J4)
T1 sequence (whole entry): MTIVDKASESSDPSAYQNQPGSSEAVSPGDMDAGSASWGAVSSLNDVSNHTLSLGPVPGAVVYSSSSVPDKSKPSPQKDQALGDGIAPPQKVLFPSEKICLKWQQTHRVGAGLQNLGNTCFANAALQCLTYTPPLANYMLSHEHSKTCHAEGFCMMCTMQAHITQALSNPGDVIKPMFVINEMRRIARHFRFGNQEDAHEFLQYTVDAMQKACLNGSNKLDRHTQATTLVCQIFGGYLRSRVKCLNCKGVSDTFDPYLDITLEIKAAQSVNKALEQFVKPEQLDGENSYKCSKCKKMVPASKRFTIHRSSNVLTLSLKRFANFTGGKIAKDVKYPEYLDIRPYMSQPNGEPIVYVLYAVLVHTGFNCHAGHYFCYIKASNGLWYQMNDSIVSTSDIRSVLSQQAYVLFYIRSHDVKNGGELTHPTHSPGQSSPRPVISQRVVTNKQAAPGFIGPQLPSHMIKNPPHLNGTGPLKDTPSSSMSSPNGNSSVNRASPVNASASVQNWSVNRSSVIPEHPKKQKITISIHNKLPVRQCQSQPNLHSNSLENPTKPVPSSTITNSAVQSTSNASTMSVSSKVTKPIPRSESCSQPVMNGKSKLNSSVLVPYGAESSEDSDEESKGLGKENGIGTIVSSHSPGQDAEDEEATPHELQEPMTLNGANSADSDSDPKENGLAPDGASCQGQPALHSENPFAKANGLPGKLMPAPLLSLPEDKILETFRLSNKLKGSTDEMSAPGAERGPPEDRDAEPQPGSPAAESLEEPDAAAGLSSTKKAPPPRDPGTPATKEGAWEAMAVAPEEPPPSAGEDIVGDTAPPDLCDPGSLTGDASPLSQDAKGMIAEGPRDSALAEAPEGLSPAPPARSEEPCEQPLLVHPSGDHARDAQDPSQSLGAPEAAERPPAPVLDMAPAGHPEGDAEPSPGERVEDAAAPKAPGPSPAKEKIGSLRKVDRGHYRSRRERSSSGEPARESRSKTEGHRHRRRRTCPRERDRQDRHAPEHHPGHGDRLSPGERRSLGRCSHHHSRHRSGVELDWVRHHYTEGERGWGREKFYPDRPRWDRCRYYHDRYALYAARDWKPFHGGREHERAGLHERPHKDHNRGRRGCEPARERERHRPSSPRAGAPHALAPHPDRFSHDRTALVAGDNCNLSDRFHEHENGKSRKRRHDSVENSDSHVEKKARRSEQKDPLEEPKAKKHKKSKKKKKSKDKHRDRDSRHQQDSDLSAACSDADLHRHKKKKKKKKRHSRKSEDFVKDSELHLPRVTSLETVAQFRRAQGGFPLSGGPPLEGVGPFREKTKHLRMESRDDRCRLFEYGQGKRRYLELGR
How it was run: (§1)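 Labelled DUBs from HEK293T lysate were NeutrAvidin-enriched, digested with LysC and trypsin, and run by diaPASEF LC-MS/MS. Before that, each 495 µg sample in Tris/CHAPS/IGEPAL buffer with protease inhibitors was treated in triplicate with fragment at 200 µM or vehicle for 3 h, then with Biotin-Ahx-Ub-VS at 0.5 µM final for 1 h. Values are average log2 ratios of fragment over vehicle by unpaired t-test, based on global-median-normalised Spectronaut label-free quantities from proteins with ≥2 unique peptides.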

USP46 = USP46 (UniProt P62068)
How it was run: as §1

USP47 = target: T2, USP47 (UniProt Q96K76)
T2 sequence (whole entry): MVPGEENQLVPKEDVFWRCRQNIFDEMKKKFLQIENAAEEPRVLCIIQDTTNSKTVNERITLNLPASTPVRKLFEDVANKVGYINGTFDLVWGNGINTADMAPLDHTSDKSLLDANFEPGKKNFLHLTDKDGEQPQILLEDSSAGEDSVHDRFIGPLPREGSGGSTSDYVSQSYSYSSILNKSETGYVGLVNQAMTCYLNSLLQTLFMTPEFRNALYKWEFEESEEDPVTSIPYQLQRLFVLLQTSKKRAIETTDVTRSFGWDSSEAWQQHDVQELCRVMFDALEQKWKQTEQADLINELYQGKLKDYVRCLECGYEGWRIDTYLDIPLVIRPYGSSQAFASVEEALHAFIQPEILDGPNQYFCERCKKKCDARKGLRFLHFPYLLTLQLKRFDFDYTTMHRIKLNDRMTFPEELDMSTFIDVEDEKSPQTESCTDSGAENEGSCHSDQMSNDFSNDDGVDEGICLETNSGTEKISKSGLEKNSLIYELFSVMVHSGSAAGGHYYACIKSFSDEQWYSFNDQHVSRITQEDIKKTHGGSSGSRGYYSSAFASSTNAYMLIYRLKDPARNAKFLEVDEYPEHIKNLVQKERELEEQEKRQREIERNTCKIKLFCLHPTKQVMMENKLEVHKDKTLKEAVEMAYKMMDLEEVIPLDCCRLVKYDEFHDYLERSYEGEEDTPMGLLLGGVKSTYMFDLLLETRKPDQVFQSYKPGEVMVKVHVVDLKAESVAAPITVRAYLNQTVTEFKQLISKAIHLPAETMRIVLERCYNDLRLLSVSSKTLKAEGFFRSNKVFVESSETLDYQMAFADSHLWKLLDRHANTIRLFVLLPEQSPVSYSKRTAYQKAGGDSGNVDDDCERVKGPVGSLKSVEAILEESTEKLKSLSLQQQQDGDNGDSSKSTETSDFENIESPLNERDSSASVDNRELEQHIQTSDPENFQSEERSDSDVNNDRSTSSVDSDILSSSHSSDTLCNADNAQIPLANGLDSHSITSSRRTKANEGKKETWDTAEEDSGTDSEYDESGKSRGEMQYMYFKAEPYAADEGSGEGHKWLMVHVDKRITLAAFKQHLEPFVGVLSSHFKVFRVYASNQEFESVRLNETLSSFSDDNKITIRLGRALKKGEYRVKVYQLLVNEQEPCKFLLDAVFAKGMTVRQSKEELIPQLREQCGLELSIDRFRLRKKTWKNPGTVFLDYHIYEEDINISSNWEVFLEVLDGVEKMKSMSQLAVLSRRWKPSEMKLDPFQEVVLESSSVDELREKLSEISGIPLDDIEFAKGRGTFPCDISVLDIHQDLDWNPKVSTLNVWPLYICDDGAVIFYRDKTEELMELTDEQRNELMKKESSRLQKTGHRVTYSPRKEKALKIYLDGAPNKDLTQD
How it was run: as §1

USP48 = target: T3, USP48 (UniProt Q86UV5)
T3 sequence (whole entry): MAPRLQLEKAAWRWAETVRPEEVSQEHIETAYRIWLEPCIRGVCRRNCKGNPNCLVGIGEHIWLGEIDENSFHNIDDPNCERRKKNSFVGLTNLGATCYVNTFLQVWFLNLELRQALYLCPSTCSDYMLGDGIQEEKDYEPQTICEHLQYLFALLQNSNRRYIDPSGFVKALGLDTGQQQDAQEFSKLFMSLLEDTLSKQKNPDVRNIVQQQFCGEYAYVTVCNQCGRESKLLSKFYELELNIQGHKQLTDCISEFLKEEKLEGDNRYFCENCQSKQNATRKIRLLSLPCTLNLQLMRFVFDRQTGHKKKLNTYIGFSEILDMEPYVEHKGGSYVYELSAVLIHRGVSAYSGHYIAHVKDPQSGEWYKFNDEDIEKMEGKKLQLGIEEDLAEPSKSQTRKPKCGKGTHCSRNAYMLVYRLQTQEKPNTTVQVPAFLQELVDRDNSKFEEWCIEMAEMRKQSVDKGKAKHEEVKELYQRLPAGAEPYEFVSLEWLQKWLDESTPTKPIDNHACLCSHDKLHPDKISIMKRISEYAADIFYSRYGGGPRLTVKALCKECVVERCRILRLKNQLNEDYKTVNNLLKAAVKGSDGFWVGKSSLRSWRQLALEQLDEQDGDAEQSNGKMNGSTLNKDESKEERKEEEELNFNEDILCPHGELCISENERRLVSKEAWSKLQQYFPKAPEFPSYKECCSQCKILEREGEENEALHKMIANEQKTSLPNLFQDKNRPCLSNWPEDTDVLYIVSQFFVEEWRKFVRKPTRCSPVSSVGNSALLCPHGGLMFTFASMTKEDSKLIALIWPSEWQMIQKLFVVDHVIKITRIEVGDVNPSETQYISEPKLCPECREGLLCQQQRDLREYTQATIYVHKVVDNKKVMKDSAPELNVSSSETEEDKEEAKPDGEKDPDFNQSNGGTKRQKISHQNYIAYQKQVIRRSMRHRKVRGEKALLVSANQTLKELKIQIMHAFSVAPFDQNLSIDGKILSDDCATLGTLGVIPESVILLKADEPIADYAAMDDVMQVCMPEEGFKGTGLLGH
How it was run: as §1

USP5 = target: T4, USP5 (UniProt P45974)
T4 sequence (whole entry): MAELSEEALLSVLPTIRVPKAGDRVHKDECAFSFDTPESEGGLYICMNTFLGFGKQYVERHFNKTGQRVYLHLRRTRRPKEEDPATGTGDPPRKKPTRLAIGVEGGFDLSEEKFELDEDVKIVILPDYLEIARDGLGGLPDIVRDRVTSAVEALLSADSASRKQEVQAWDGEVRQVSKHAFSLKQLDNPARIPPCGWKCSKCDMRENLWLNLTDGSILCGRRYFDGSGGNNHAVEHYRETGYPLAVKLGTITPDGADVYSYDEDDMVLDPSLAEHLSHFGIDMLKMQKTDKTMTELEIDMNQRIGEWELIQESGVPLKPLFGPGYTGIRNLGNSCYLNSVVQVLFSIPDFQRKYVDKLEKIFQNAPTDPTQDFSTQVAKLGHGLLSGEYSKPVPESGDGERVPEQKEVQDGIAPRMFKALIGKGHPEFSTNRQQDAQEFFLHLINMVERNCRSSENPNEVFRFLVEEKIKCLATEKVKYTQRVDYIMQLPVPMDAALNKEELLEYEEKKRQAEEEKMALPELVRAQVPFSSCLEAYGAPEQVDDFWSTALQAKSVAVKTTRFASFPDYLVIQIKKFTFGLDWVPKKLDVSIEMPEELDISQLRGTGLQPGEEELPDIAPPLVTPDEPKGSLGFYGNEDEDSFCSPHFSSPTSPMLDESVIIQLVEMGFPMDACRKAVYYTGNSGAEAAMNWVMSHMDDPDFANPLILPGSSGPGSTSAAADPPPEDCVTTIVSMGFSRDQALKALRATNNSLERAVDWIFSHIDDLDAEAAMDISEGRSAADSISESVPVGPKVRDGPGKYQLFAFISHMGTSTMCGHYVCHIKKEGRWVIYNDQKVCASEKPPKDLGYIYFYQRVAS
How it was run: as §1

USP54 = USP54 (UniProt Q70EL1)
How it was run: as §1

USP7 = USP7 (UniProt Q93009)
How it was run: as §1

USP8 = target: T5, USP8 (UniProt P40818)
T5 sequence (whole entry): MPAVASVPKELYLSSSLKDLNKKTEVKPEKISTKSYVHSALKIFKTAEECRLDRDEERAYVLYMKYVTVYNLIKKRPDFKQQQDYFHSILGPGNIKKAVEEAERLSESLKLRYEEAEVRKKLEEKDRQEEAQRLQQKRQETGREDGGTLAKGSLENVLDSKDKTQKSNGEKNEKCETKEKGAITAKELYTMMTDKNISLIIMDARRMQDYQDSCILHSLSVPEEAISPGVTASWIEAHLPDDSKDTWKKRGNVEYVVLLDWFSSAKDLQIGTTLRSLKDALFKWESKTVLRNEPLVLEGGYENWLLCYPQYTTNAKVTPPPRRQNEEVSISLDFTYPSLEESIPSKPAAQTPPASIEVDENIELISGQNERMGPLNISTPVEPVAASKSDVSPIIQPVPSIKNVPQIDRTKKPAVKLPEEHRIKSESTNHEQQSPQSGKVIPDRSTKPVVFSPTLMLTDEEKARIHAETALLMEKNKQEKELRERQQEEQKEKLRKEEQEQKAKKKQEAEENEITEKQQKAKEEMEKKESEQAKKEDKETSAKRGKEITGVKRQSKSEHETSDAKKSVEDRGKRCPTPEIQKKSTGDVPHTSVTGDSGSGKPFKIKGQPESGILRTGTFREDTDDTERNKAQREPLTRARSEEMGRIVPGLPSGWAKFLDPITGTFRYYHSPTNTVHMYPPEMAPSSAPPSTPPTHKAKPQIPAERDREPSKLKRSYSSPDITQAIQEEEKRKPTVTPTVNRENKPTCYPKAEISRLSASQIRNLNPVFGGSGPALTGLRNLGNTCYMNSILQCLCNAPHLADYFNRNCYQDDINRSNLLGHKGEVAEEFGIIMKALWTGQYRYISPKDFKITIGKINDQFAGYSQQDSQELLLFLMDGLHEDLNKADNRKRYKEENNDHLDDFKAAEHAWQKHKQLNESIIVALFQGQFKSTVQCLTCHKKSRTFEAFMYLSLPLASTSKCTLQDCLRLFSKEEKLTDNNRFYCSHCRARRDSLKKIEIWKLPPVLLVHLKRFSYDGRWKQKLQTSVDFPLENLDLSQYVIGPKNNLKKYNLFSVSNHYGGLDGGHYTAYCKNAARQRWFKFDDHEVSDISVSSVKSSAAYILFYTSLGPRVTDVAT
How it was run: as §1

Measured: log2 ratio of Biotin-Ahx-Ub-VS probe labelling

Chain of USP46 (P62068 whole entry): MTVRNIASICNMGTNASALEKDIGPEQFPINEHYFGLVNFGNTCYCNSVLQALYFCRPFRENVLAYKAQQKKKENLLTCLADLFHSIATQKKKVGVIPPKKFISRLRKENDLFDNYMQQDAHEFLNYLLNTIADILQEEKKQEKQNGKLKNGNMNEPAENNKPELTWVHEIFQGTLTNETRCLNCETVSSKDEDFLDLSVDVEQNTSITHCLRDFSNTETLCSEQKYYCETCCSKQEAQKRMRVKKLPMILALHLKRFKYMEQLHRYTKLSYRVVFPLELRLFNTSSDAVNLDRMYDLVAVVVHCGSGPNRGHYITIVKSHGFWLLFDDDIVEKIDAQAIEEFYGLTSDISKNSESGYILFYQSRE
Chain of USP54 (Q70EL1 whole entry): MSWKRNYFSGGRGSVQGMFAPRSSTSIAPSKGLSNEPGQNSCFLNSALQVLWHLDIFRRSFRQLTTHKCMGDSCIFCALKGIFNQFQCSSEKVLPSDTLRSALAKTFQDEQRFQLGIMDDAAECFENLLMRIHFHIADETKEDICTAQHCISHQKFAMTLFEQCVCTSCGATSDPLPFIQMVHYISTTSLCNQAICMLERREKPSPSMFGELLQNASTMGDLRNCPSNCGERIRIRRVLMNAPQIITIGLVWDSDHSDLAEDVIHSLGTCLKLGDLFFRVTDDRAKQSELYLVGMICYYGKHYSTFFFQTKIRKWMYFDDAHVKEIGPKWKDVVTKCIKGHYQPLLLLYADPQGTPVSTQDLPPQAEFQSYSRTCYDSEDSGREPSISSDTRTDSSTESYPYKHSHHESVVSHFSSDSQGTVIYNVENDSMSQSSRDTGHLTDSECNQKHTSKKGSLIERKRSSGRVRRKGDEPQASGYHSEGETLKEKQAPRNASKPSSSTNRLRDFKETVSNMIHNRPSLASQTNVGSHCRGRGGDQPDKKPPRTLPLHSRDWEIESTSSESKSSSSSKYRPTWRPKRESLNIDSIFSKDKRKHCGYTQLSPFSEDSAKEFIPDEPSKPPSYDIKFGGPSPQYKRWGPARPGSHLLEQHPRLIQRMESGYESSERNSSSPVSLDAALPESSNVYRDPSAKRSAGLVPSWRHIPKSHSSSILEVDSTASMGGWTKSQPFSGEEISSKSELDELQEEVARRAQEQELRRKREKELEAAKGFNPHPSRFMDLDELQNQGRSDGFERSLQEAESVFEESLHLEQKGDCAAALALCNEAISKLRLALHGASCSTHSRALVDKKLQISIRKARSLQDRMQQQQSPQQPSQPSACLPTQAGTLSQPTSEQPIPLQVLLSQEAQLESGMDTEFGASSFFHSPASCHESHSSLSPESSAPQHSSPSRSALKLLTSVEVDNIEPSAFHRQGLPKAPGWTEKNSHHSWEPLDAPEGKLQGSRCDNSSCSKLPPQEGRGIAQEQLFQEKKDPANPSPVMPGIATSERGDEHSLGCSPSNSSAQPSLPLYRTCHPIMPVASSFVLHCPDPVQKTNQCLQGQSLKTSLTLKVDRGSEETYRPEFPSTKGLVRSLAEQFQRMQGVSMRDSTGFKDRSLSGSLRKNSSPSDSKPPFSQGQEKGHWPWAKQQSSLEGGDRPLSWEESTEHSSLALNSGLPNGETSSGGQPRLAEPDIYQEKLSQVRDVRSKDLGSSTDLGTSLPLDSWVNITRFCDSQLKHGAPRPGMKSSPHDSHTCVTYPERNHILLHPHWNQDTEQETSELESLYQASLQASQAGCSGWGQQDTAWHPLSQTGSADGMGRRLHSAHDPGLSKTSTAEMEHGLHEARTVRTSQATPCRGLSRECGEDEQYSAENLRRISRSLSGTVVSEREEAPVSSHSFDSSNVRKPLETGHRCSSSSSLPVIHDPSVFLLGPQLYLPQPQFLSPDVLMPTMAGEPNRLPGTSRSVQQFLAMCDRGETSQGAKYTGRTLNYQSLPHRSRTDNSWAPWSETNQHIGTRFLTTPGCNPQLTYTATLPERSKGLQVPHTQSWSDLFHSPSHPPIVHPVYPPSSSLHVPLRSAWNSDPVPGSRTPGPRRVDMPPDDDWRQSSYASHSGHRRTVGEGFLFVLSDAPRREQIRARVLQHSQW
Chain of USP7 (Q93009 whole entry, looked up): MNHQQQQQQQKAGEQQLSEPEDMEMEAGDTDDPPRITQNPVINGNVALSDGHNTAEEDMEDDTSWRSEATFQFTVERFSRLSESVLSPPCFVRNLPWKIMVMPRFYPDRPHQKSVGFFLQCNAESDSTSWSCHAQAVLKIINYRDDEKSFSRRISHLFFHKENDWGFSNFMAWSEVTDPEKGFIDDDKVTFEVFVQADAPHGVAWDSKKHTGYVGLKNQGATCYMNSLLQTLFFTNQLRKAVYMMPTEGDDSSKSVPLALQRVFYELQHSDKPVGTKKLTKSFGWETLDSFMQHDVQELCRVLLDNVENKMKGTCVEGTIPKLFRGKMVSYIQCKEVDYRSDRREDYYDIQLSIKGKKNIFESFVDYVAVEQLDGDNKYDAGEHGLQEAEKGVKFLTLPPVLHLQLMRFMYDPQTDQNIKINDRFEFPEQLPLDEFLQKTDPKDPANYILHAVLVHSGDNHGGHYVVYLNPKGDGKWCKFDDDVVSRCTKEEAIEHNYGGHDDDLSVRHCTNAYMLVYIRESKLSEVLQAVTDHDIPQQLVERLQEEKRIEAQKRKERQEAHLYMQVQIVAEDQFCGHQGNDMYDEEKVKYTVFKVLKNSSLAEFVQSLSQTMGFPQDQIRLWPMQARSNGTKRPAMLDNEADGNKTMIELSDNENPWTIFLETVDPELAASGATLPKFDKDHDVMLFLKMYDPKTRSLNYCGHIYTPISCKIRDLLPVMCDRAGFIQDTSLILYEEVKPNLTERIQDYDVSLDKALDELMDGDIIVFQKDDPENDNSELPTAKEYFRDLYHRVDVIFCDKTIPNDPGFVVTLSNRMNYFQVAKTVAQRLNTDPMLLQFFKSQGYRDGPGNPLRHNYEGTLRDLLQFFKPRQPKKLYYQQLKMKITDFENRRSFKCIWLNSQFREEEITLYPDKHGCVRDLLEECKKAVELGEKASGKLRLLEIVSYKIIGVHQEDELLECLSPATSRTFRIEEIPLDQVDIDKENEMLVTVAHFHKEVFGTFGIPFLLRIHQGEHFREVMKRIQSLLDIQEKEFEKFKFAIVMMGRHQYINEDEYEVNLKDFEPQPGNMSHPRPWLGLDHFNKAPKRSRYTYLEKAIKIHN

O=C(CCl)NCCc1cccc2ccccc12
inactive: USP42 0.608 | USP46 -0.0148 | USP47 0.102 | USP48 -0.131 | USP5 0.258 | USP54 -0.0844 | USP7 -0.217 | USP8 -0.118
